Data as given in PubChem BioAssay (Tox21).
Inconclusive results are not listed. Entries that show only a call come without a potency. Calls of active or inactive are those of the source. Unless noted, calls come from the whole dose curve.

Legend:
[1] = molecular target: Gonadotropin-releasing hormone receptor (Homo sapiens) (UniProt P30968); assay: Human gonadotropin-releasing hormone receptor (GnRHR) small molecule agonists, calcium flux assay in GnRHR-HEK293 cells (AID 1920063); note: nearly all actives have a fitted effect of over 35% in size
Sequence of Gonadotropin-releasing hormone receptor (Homo sapiens) (P30968 whole entry, looked up): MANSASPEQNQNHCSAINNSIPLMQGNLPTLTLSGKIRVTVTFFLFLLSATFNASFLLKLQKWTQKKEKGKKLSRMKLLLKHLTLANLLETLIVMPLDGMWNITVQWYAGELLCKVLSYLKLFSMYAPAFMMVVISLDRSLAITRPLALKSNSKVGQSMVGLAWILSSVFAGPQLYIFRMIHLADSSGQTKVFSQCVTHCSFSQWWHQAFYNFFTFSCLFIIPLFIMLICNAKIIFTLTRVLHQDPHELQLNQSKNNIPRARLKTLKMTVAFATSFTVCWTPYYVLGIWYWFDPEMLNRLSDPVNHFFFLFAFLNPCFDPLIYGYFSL
In short: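 HEK293 cells stably expressing human GnRHR were plated 18 h at 37 °C, loaded with calcium dye 1 h at 37 °C, then given compound in agonist mode; fluorescence (Ex/Em 480/540) read kinetically for 3 min at 1 s intervals.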

[2] = molecular target: KiSS-1 receptor (Homo sapiens) (UniProt Q969F8); assay: Human kisspeptin (KISS1R) small molecule agonists, calcium flux assay in KISS1R-HEK293 cells (AID 1920064; active = well fitted activation curve with a large enough effect in the repeat runs)
Sequence of KiSS-1 receptor (Homo sapiens) (Q969F8 whole entry, looked up): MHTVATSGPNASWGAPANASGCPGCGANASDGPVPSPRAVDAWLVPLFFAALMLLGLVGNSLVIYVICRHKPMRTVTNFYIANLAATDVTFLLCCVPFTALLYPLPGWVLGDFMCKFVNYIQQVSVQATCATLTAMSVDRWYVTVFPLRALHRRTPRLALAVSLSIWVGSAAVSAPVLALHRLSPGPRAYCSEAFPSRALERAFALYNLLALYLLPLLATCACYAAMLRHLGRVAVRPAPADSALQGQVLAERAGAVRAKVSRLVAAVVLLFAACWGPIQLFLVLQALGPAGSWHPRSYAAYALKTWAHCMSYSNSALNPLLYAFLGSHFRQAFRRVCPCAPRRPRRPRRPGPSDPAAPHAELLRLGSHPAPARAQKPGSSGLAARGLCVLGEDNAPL
In short: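 HEK293 cells stably expressing human KISS1R were plated 18 h at 37 °C, loaded with calcium dye for 1 h at 37 °C, then given compound by pin tool. Fluorescence (Ex/Em 480/540) was read kinetically for 3 min.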

[3] = G protein-coupled receptor (GPCR) small molecule agonists, calcium flux assay: HEK293 wild type cell line counter screen (AID 1920065)
In short: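 Cells were plated and cultured 18 h at 37 C/5% CO2, then loaded with calcium dye for 1 h at 37 C. Compounds in DMSO were pin-transferred in agonist mode, and fluorescence (Ex/Em 480/540) was read kinetically for 3 min at 1 s intervals.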

[4] = p53 small molecule agonists, cell-based qHTS assay with human liver microsomes: qHTS cell viability counter screen (AID 1963579); note: nearly all actives have a fitted effect of over 45% in size; note: potency is the fitted concentration of half-maximal effect
In short: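 Tox21 library compounds, delivered from DMSO stocks, were tested on p53RE-bla cells together with 0.5 mg/mL human liver microsomes and 0.5 mg/mL NADPH (final) over 16 h at 37 C; CellTiter-Glo luminescence served as the cytotoxicity measure.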

[5] = p53 small molecule agonists, cell-based qHTS assay with rat liver microsomes: qHTS cell viability counter screen (AID 1963580); note: nearly all actives have a fitted effect of over 45% in size; note: potency is the fitted concentration of half-maximal effect
In short: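 p53RE-bla HCT-116 cells were exposed 16 h at 37 C to compounds with rat liver microsomes (0.5 mg/mL) and NADPH (0.5 mg/mL). Viability was measured in the same wells as ATP content by CellTiter-Glo luminescence.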

[6] = p53 small molecule agonists, cell-based qHTS assay: qHTS cell viability counter screen (AID 1963581); note: nearly all actives have a fitted effect of over 45% in size
In short: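 p53RE-bla HCT-116 cells were exposed to compounds for 16 h at 37 C; after the beta-lactamase FRET read in the same wells, CellTiter-Glo was added and luminescence (intracellular ATP) read after 30 min at room temperature.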

[7] = molecular target: 5-hydroxytryptamine receptor 2A (Homo sapiens) (UniProt P28223); assay: 5-hydroxytryptamine receptor 2A (HTR2A) small molecule antagonists, cell-based qHTS assay (AID 1963586); note: nearly all actives have a fitted effect of over 45% in size
Sequence of 5-hydroxytryptamine receptor 2A (Homo sapiens) (P28223 whole entry, looked up): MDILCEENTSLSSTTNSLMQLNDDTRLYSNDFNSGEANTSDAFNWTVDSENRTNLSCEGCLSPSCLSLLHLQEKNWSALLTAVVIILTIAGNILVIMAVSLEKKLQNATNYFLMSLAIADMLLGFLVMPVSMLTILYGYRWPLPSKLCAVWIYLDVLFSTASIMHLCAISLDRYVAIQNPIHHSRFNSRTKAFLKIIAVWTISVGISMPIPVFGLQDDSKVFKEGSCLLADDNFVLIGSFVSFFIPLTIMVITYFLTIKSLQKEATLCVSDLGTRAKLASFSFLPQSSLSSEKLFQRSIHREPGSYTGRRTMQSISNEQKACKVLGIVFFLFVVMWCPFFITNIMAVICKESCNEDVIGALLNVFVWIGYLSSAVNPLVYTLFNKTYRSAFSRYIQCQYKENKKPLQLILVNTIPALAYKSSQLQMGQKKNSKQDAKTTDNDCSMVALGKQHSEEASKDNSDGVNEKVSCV
In short: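 Antagonist-mode intracellular calcium assay: DOI (4 nM) added after 5 min compound pre-incubation at room temperature to dye-loaded HTR2A-CHO cells. Fluorescence followed for 3 min, sampled every second.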

[8] = molecular target: Muscarinic acetylcholine receptor M1 (Homo sapiens) (UniProt P11229); assay: Cholinergic receptor muscarinic 1 (CHRM1) small molecule antagonists, cell-based qHTS assay (AID 1963588); note: nearly all actives have a fitted effect of over 40% in size; note: potency is the fitted concentration of half-maximal effect
Sequence of Muscarinic acetylcholine receptor M1 (Homo sapiens) (P11229 whole entry, looked up): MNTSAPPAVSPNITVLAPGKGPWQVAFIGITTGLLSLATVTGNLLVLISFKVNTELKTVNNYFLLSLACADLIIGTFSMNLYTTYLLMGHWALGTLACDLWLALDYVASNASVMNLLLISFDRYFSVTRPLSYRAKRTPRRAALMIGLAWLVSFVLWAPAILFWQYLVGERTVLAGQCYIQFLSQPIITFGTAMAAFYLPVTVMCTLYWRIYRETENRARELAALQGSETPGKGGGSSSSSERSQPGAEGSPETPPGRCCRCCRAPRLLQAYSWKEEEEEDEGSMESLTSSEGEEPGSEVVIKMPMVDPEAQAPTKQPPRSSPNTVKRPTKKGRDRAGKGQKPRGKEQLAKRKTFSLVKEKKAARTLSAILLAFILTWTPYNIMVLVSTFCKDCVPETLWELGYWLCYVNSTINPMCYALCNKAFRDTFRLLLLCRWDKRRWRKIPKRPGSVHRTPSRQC
In short: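 CHRM1-CHO calcium-flux assay, antagonist mode. Cells were seeded 18 h, dye-loaded 1 h at 37 C and given compound for 5 min at RT, then acetylcholine was added at 50nM. FDSS fluorescence was read 3 min; 15 concentrations, three runs.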

[9] = molecular target: Muscarinic acetylcholine receptor M1 (Homo sapiens) (UniProt P11229); assay: Cholinergic receptor muscarinic 1 (CHRM1) small molecule agonists, cell-based qHTS assay (AID 1963589); note: nearly all actives have a fitted effect of over 35% in size
In short: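 CHO cells stably expressing human CHRM1, seeded 18 h at 37 C/5% CO2, dye-loaded 1 h at 37 C, then given compound in agonist mode; intracellular calcium fluorescence read kinetically at 1 s intervals. Fifteen concentrations, three independent runs.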

[10] = molecular target: Beta-2 adrenergic receptor (Homo sapiens) (UniProt P07550); assay: Adrenergic beta2 receptor (ADRB2) small molecule antagonists, cell-based qHTS assay (AID 1963592); note: series mostly up to about 92 µM; nearly all actives have a fitted effect of over 50% in size
Sequence of Beta-2 adrenergic receptor (Homo sapiens) (P07550 whole entry, looked up): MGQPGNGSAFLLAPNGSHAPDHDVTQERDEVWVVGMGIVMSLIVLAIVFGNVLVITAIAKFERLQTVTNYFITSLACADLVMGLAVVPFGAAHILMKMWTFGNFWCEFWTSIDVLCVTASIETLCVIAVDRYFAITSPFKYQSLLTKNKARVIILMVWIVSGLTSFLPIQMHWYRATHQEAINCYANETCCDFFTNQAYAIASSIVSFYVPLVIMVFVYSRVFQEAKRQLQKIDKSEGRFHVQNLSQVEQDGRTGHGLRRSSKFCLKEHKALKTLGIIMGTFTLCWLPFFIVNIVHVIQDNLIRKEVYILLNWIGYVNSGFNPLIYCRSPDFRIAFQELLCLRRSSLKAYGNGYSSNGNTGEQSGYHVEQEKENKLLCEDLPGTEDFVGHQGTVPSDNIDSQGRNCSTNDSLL
In short: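 Cells (CHO, stable ADRB2 overexpression) incubated 18-20hr at 37C; compounds added from DMSO; agonist mix (1nM isoproterenol, 100uM IBMX, 25uM Ro-20-1724) added; 0.5hr RT; d2-cAMP and anti-cAMP-cryptate added; 1hr RT; 665/615 nm read.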

[11] = molecular target: Beta-2 adrenergic receptor (Homo sapiens) (UniProt P07550); assay: Adrenergic beta2 receptor (ADRB2) small molecule agonists, cell-based qHTS assay (AID 1963593);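 note: CHO cells stably overexpressing human ADRB2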
In short: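 CHO cells stably over-expressing ADRB2 were plated overnight at 37C, then dosed with compounds plus a stimulation mix containing 100uM IBMX and 25uM Ro-20-1724 for 0.5hr at room temperature. cAMP was measured by HTRF competition, 1hr.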

[12] = molecular target: D(2) dopamine receptor (Homo sapiens) (UniProt P14416); assay: Dopamine D2 receptor (DRD2) small molecule agonists, cell-based qHTS assay (AID 1963594); note: nearly all actives have a fitted effect of over 35% in size
Sequence of D(2) dopamine receptor (Homo sapiens) (P14416 whole entry, looked up): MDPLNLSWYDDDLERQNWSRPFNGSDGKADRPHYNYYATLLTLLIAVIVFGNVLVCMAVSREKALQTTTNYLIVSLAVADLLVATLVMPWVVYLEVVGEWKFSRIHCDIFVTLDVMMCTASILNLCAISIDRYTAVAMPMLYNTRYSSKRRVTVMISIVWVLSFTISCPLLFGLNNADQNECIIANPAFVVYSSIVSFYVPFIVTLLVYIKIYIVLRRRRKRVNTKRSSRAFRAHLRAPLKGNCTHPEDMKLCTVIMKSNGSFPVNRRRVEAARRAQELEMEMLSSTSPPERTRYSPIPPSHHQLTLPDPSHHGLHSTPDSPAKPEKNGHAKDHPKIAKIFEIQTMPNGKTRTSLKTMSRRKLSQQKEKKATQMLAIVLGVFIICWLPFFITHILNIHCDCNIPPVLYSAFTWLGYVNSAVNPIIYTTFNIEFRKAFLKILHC
In short: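 HEK293 cells stably expressing human DRD2, pre-treated with PDE inhibitor Ro20-1724 (0.1 mM final) and compound 10 min at room temperature, then stimulated with NKH477 (200nM […]) for 30 min. cAMP read by HTRF (665/620 nm).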

[13] = molecular target: D(2) dopamine receptor (Homo sapiens) (UniProt P14416); assay: Dopamine D2 receptor (DRD2) small molecule antagonists, cell-based qHTS assay (AID 1963595; active = well fitted inhibition curve with a large enough effect in the signal ratio in the repeat runs, with a control signal flat; the % refers to the signal ratio)
In short: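 HEK293 cells stably expressing DRD2 were preincubated with 0.1 mM Ro20-1724, then with compound for 10 min at room temperature. Cells were stimulated with 200 nM NKH477 plus 12 nM quinpirole for 30 min, and cAMP was read by HTRF.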

[14] = molecular target: 5-hydroxytryptamine receptor 2A (Homo sapiens) (UniProt P28223); assay: 5-hydroxytryptamine receptor 2A (HTR2A) small molecule agonists, cell-based qHTS assay (AID 1963587); note: nearly all actives have a fitted effect of over 30% in size
In short: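 CHO cells stably expressing human HTR2A, plated 18 h, loaded with calcium dye 1 h at 37 C. Agonist mode: compounds added and intracellular calcium fluorescence recorded kinetically for 2 min at 1 sec intervals.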

[15] = cAMP Responsive Elements (CRE) small molecule agonists, cell-based qHTS assay (AID 1963590)
In short: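 CRE-bla HEK 293T cells in DMEM with 10% dialyzed FBS, NEAA, pyruvate and 25 mM HEPES were plated 18 h at 37 C/5% CO2, then exposed to compounds in DMSO for 3 h before LiveBLAzer B/G FRET substrate addition.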

[16] = cAMP Responsive Elements (CRE) small molecule antagonists, cell-based qHTS assay (AID 1963591; active = well fitted inhibition curve with a large enough effect in the signal ratio in the repeat runs, not every such curve was filed as active; the % refers to the signal ratio; note: potency is the fitted concentration of half-maximal effect)
In short: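 CRE-bla HEK293T cells were plated 18 h at 37 °C/5% CO2, pinned with compound in DMSO, then stimulated with NKH477 at 0.25 uM final for 3 h. LiveBLAzer B/G FRET substrate was added and plates incubated 2 h at room temperature.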

[17] = p53 small molecule agonists, cell-based qHTS assay with rat liver microsomes (AID 1963578)
In short: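 Each plate received p53RE-bla cells, then compound, then rat liver microsomes and NADPH (both 0.5 mg/mL final). Plates were held 16 h at 37 C, and beta-lactamase activity was detected with LiveBLAzer over 2 h.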

[18] = p53 small molecule agonists, cell-based qHTS assay (AID 1963582; active = well fitted activation curve with a large enough effect in the signal ratio in the repeat runs, not every such curve was filed as active; the % refers to the signal ratio)
In short: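 p53RE-bla beta-lactamase reporter cells rested 5 h at 37 C/5% CO2, then received compounds in DMSO by pin transfer and were incubated 16 h at 37 C. LiveBLAzer B/G FRET substrate was loaded for 2 h at room temperature before fluorescence reading.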

[19] = p53 small molecule agonists, cell-based qHTS assay with human liver microsomes (AID 1963577);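 note: p53 response element beta-lactamase reporter cells with liver microsomes plus NADPH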
In short: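 Metabolically competent format: test substances, human liver microsomes and NADPH (both 0.5 mg/mL final) incubated with p53RE-bla cells 16 h at 37 C. Beta-lactamase reporter signal then quantified by fluorescence.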

CCCCCCCC/C=C\CCCCCCCC(=O)OCCO
Potency [1]: inactive
Potency [2]: inactive
Potency [3]: inactive
Potency [4]: inactive
Potency [5]: inactive
Potency [6]: inactive
Potency [7]: inactive
Potency [8]: inactive
Potency [9]: inactive
Potency [10]: inactive
Potency [11]: inactive
Potency [12]: inactive
Potency [13]: inactive

OC[C@H]1O[C@@H]2O[C@H]3[C@H](O)[C@@H](O)[C@@H](O[C@H]4[C@H](O)[C@@H](O)[C@@H](O[C@H]5[C@H](O)[C@@H](O)[C@@H](O[C@H]6[C@H](O)[C@@H](O)[C@@H](O[C@H]7[C@H](O)[C@@H](O)[C@@H](O[C@H]8[C@H](O)[C@@H](O)[C@@H](O[C@H]9[C@H](O)[C@@H](O)[C@@H](O[C@H]1[C@H](O)[C@H]2O)O[C@@H]9CO)O[C@@H]8CO)O[C@@H]7CO)O[C@@H]6CO)O[C@@H]5CO)O[C@@H]4CO)O[C@@H]3CO
Potency [1]: inactive
Potency [2]: inactive
Potency [3]: inactive
Potency [4]: inactive
Potency [5]: inactive
Potency [6]: inactive
Potency [7]: inactive
Potency [14]: inactive
Potency [8]: inactive
Potency [9]: inactive
Potency [15]: inactive
Potency [16]: inactive
Potency [10]: inactive
Potency [11]: inactive
Potency [13]: inactive

Cc1ccc(Cl)c(N)c1Cl
Potency [1]: inactive
Potency [2]: inactive
Potency [3]: inactive
Potency [17]: inactive
Potency [4]: 18.2 µM (active)
Potency [5]: inactive
Potency [6]: inactive
Potency [18]: inactive
Potency [7]: inactive
Potency [14]: inactive
Potency [8]: inactive
Potency [9]: inactive
Potency [15]: inactive
Potency [16]: inactive
Potency [10]: inactive
Potency [11]: inactive
Potency [12]: inactive
Potency [13]: inactive

CC(C)(c1ccccc1)c1ccccc1
Potency [1]: inactive
Potency [2]: inactive
Potency [3]: inactive
Potency [19]: inactive
Potency [5]: inactive
Potency [6]: inactive
Potency [18]: inactive
Potency [7]: inactive
Potency [14]: inactive
Potency [8]: 1.1 µM (active)
Potency [9]: inactive
Potency [15]: inactive
Potency [16]: inactive
Potency [10]: inactive
Potency [11]: inactive
Potency [12]: inactive

C=O
Potency [1]: inactive
Potency [2]: inactive
Potency [3]: inactive
Potency [4]: inactive
Potency [5]: inactive
Potency [6]: inactive
Potency [7]: inactive
Potency [14]: inactive
Potency [9]: inactive
Potency [15]: inactive
Potency [16]: inactive
Potency [10]: inactive
Potency [12]: inactive
Potency [13]: inactive

COc1cc(Cc2cnc(N)nc2N)cc(OC)c1OC
Potency [1]: inactive
Potency [2]: inactive
Potency [3]: inactive
Potency [6]: inactive
Potency [18]: inactive
Potency [7]: inactive
Potency [14]: inactive
Potency [8]: inactive
Potency [9]: inactive
Potency [15]: inactive
Potency [10]: inactive
Potency [11]: inactive
Potency [13]: inactive

N#CCCOCCC#N
Potency [1]: inactive
Potency [2]: inactive
Potency [3]: inactive
Potency [17]: inactive
Potency [4]: inactive
Potency [5]: inactive
Potency [6]: inactive
Potency [18]: inactive
Potency [14]: inactive
Potency [8]: inactive
Potency [9]: inactive
Potency [15]: inactive
Potency [10]: inactive
Potency [12]: inactive
Potency [13]: inactive

O=C1c2c(O)ccc(O)c2C(=O)c2c(NCCNCCO)ccc(NCCNCCO)c21
Potency [1]: inactive
Potency [2]: inactive
Potency [3]: inactive
Potency [5]: 19.9 µM (active)
Potency [16]: 21.1 µM (active)

C=Cc1c(C)c2cc3[nH]c(cc4nc(cc5nc(cc1[nH]2)C(C)=C5CCC(=O)O)C(CCC(=O)O)=C4C)c(C)c3C=C
Potency [1]: inactive
Potency [2]: inactive
Potency [3]: inactive
Potency [17]: inactive
Potency [6]: inactive
Potency [18]: inactive
Potency [7]: inactive
Potency [14]: inactive
Potency [9]: inactive
Potency [15]: inactive
Potency [16]: inactive
Potency [10]: inactive

CNc1ccc([N+](=O)[O-])cc1
Potency [1]: inactive
Potency [2]: inactive
Potency [3]: inactive
Potency [4]: inactive
Potency [5]: inactive
Potency [6]: inactive
Potency [7]: inactive
Potency [14]: inactive
Potency [8]: inactive
Potency [9]: inactive
Potency [16]: inactive
Potency [10]: inactive
Potency [11]: inactive
Potency [12]: inactive
Potency [13]: inactive

CS(=O)(=O)c1ccc([C@@H](O)[C@@H](CF)NC(=O)C(Cl)Cl)cc1
Potency [1]: inactive
Potency [2]: inactive
Potency [3]: inactive
Potency [6]: inactive
Potency [18]: inactive
Potency [7]: inactive
Potency [14]: inactive
Potency [8]: inactive
Potency [9]: inactive
Potency [10]: inactive
Potency [11]: inactive
Potency [12]: inactive
Potency [13]: inactive

C=CC(C)(CCC=C(C)C)OC(=O)CC(C)C (stereo not drawn)
Potency [1]: inactive
Potency [2]: inactive
Potency [3]: inactive
Potency [4]: inactive
Potency [6]: inactive
Potency [7]: inactive
Potency [14]: inactive
Potency [8]: inactive
Potency [9]: inactive
Potency [15]: inactive
Potency [16]: inactive
Potency [12]: inactive
Potency [13]: inactive

CCC(C)(CCC(C)C)C(=O)O (stereo not drawn)
Potency [1]: inactive
Potency [2]: inactive
Potency [3]: inactive
Potency [4]: inactive
Potency [5]: inactive
Potency [6]: inactive
Potency [7]: inactive
Potency [14]: inactive
Potency [8]: inactive
Potency [9]: inactive
Potency [15]: inactive
Potency [16]: inactive
Potency [10]: inactive
Potency [12]: inactive
Potency [13]: inactive

CCOC(=O)c1nc(C(Cl)(Cl)Cl)n(-c2ccc(Cl)cc2Cl)n1
Potency [1]: inactive
Potency [2]: inactive
Potency [3]: inactive
Potency [4]: inactive
Potency [5]: inactive
Potency [7]: inactive
Potency [14]: inactive
Potency [16]: 61.1 µM (active)
Potency [12]: inactive
Potency [13]: inactive

Nc1ccc([N+](=O)[O-])cc1O
Potency [1]: inactive
Potency [2]: inactive
Potency [3]: inactive
Potency [19]: inactive
Potency [4]: inactive
Potency [18]: inactive
Potency [7]: inactive
Potency [14]: inactive
Potency [9]: inactive
Potency [15]: inactive
Potency [16]: inactive
